In the supplement of paper PMC10338343:
± gives the standard deviation. In all, about 8,200 sequences were measured (“pre-steady-state target cleavage rate”: median about 0.024, highest 2% from about 1.3 on). The entries come from a sample that favours the highest values as a whole.

System: MIWI (PIWIL1) piRISC loaded with L1MC piRNA (30 nt)
Assay: pre-steady-state target cleavage rate (min^-1); MIWI and MILI are mouse PIWI proteins and EfPiwi is from a freshwater sponge; tags in brackets are library labels; higher = faster piRNA-guided slicing of the target
Conditions: guide: L1MC piRNA 5'p-UAACUAAAUACUAUGCAAGCUGUAGGUCCU
Summary of the method: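 A transcribed, DNA-blocked target RNA library (0.1 nM) and 1 nM active affinity-purified piRISC bearing one synthetic guide were incubated in HEPES–potassium acetate buffer at 33 °C for 0–8 or 0–960 min, either with or without 500 nM GTSF1 partner protein. Uncleaved targets were sequenced, normalised to depth and to weakly complementary targets, and pooled over three trials, with k3 capped at 0.0001 min^-1. The pre-steady-state cleavage rate was derived with a burst-and-steady-state fit.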

[1] = auxiliary factor: 500 nM mouse GTSF1
[2] = auxiliary factor: none (no GTSF1)

UCCUGGAACAGCUAGCAUAGUAUUUAGUUA
pre-steady-state target cleavage rate [1]: 0.836 ± 0.027 | pre-steady-state target cleavage rate [2]: 0.022 ± 0.0049

UCGACGUACAGCUUGGAUAGUAUUUAGUUA
pre-steady-state target cleavage rate [1]: 1.24 ± 0.042 | pre-steady-state target cleavage rate [2]: 0.0503 ± 0.0083

AGGUGCUACAGCUUGCAUAGUAUUUAGUUA
pre-steady-state target cleavage rate [1]: 1.23 ± 0.064 | pre-steady-state target cleavage rate [2]: 0.0832 ± 0.016

AGGACCUACAGCUUUGCAUAGUAUUUAGUUA
pre-steady-state target cleavage rate [1]: 1.2 ± 0.066 | pre-steady-state target cleavage rate [2]: 0.0552 ± 0.012

UGGACCUACAGCUUGCAUAGUAUAUUAGUUA
pre-steady-state target cleavage rate [1]: 1.33 ± 0.079 | pre-steady-state target cleavage rate [2]: 0.0409 ± 0.0089

UCCUGGAUCAGCUUGCAUAGUAUUUAGCUA
pre-steady-state target cleavage rate [1]: 0.0164 ± 0.0052 | pre-steady-state target cleavage rate [2]: 0.00651 ± 0.0022

UCCUCCUACUGCUUGCUUAGUAUUUAGUUA
pre-steady-state target cleavage rate [1]: 1.06 ± 0.04 | pre-steady-state target cleavage rate [2]: 0.03 ± 0.0053

UGGACCUACAGCUUGCUUAGUAUUUAGUAA
pre-steady-state target cleavage rate [1]: 1.03 ± 0.073 | pre-steady-state target cleavage rate [2]: 0.0335 ± 0.0097

UCCUGGUACAGGAAGCAUAGUAUUUAGUAA
pre-steady-state target cleavage rate [1]: 0.0592 ± 0.011

UCCUGGAUCAGCUUGCAUACUAUUAAGUUA
pre-steady-state target cleavage rate [1]: 0.101 ± 0.015 | pre-steady-state target cleavage rate [2]: 0.00664 ± 0.0024

UGGACCUACUGCAUGCAUAGUAUUUAGUUA
pre-steady-state target cleavage rate [1]: 1.27 ± 0.08 | pre-steady-state target cleavage rate [2]: 0.0325 ± 0.0061

UCGACCUACAGCUUGCCUAGUAUUUAGUUA
pre-steady-state target cleavage rate [1]: 1.14 ± 0.046 | pre-steady-state target cleavage rate [2]: 0.0457 ± 0.0085

UCCUGGAACACCUUGGAUAGUAUUUAGUUA
pre-steady-state target cleavage rate [1]: 0.286 ± 0.038 | pre-steady-state target cleavage rate [2]: 0.00651 ± 0.0022

AGGUCCUACAGCUUGCAUAGUAUUAAGUUA
pre-steady-state target cleavage rate [1]: 0.381 ± 0.034 | pre-steady-state target cleavage rate [2]: 0.054 ± 0.013

UCCUGCUACAGCUUGCUUAGUAUUUAGUAA
pre-steady-state target cleavage rate [1]: 0.279 ± 0.023 | pre-steady-state target cleavage rate [2]: 0.0083 ± 0.002

UCCUCCUACAGCUUGCAUAGUUUUUACAAA
pre-steady-state target cleavage rate [1]: 0.185 ± 0.029

UGGACCUACAGCUUACAUAGUAUUUAGUUA
pre-steady-state target cleavage rate [1]: 1.53 ± 0.079 | pre-steady-state target cleavage rate [2]: 0.0508 ± 0.0082

AGGACCUACAGCUUGCAUAGUAUUAUCUAA
pre-steady-state target cleavage rate [1]: 0.404 ± 0.066

UCGACCUACAGCUUGCAUGGUAUUUAGUUA
pre-steady-state target cleavage rate [1]: 1.73 ± 0.084 | pre-steady-state target cleavage rate [2]: 0.0512 ± 0.011

UCCACCUACAGCUUGCAUAGUUUUUUCAAA
pre-steady-state target cleavage rate [1]: 0.144 ± 0.028

UGGGCCUACAGCUUGCAUAGUAUUUAGUUA
pre-steady-state target cleavage rate [1]: 1.39 ± 0.08 | pre-steady-state target cleavage rate [2]: 0.0716 ± 0.013

AGGACCUACAGCUUGCAUUGUAUAUAGUUA
pre-steady-state target cleavage rate [1]: 0.395 ± 0.031 | pre-steady-state target cleavage rate [2]: 0.0219 ± 0.0046

AGGACCUACAGCUUGCUUAGUAUUUAGUAA
pre-steady-state target cleavage rate [1]: 0.862 ± 0.079 | pre-steady-state target cleavage rate [2]: 0.0262 ± 0.0068

UCCUCCAACAGCUUGCUUAGUAUUUAGUUA
pre-steady-state target cleavage rate [1]: 1.28 ± 0.054 | pre-steady-state target cleavage rate [2]: 0.0363 ± 0.0081

UCGACCUAGAGCUUGGAUAGUAUUUAGUUA
pre-steady-state target cleavage rate [1]: 1.25 ± 0.042 | pre-steady-state target cleavage rate [2]: 0.0475 ± 0.0077

UGCACCUACAGCUUGGAUAGUAUUUAGUUA
pre-steady-state target cleavage rate [1]: 1.18 ± 0.065 | pre-steady-state target cleavage rate [2]: 0.05 ± 0.008

UCCUCCUACAGCUUGCAAAGUAUUUAGUUA
pre-steady-state target cleavage rate [1]: 1.14 ± 0.039 | pre-steady-state target cleavage rate [2]: 0.0317 ± 0.0066

ACCACCUACAGCUUGCAUAGUAUUUAGUUA
pre-steady-state target cleavage rate [1]: 1.16 ± 0.056 | pre-steady-state target cleavage rate [2]: 0.0927 ± 0.017

UCCUGCUACAGCGUGCAUAGUAUUUAGUUA
pre-steady-state target cleavage rate [1]: 1.27 ± 0.074 | pre-steady-state target cleavage rate [2]: 0.0183 ± 0.005

UGCACCUACAGCUUGCAAAGUAUUUAGUUA
pre-steady-state target cleavage rate [1]: 1.23 ± 0.08 | pre-steady-state target cleavage rate [2]: 0.0409 ± 0.0074
